Measured values: ChEMBL document CHEMBL3988442, “University of Dundee, Small-Polar-MMV Screening Library” (2021)
Screen size: about 38,000 compounds; about 1,200 (3.2%) showed an effect of 50% or more. The median lay at about -58%. What follows is part of a selection rich in strong results, with near analogues and random picks from the rest.

These compounds were tested on Plasmodium falciparum (assay: Calibr Malaria Delayed Death Assay SOP). Conditions: concentration 4.99e-06 (unit not given; other assays of the set use mol/L).
Format: functional, organism-based
Design: scale not given: in the data most compounds retested in dose-response had high values

| Structure (SMILES) | Percent Effect [%] |
| --- | --- |
| O=C(Nc1cnn(Cc2ccc(F)cc2Cl)c1)C1CC1 | -1.724 |
| CC1CN(C(=O)NCCc2nc(C(C)C)no2)CCO1 (stereo unspecified) | -93.77 |
| CN1CCC(N2CCC(C(=O)N(C)C)CC2)CC1.O=C(O)C(F)(F)F.O=C(O)C(F)(F)F | -35.37 |
| O=C(CSc1ccccn1)N1CCC(OCc2cccnc2)CC1 | -154 |
| COCCNC(=O)c1ccc2c(=O)n3c(nc2c1)CCCCCC3 | -86.41 |
| CN(Cc1nnc(C2CCC2)o1)C(C(N)=O)c1cccc(F)c1 (stereo unspecified) | -103 |
| NS(=O)(=O)c1cnn(CCC(=O)N(Cc2ccccc2)C2CC2)c1 | -42.03 |
| Cn1ccnc1CN(Cc1cccnc1)CC1CCCO1 (stereo unspecified) | -29.26 |
| O=C1CC(NS(=O)(=O)c2ccc3ccccc3c2)CN1 (stereo unspecified) | -65.16 |
| CS(=O)(=O)C1(C(=O)NC2CCc3nccn3C2)CCCC1 (stereo unspecified) | -116.8 |
| CCNC(=O)CN1CCC(OCC2CCCO2)CC1 (stereo unspecified) | -42.16 |
| O=C1CC2(CCN(Cc3ccsc3)C2)CN1c1ccc2c(c1)OCO2 (stereo unspecified) | -25.08 |
| Cc1sc2ncnc(N3CCCC3Cn3cccn3)c2c1C (stereo unspecified) | -55.32 |
| CCN(CC)c1ccc(-c2ccc(C)c(S(N)(=O)=O)c2)nn1 | -97.64 |
| CN1CCC(O)(CNCc2ccc(F)c(C(F)(F)F)c2)CC1 | 82.66 |
| Cc1cc(C)n(CCCN(C)C(=O)C2COc3ccccc3C2)n1 (stereo unspecified) | -44.86 |
| Fc1cccc(CN2CCOC3(COCCN(CC4CC4)C3)C2)c1.O=C(O)C(F)(F)F.O=C(O)C(F)(F)F (stereo unspecified) | 61.62 |
| NC(=O)CN(Cc1ccc(Br)cc1)C(=O)c1cccnc1 | -140.6 |
| CCN(C(=O)CN1CCCC1c1ccc(F)cc1)c1ccccc1C (stereo unspecified) | -25.99 |
| CC1c2ccsc2CCN1Cc1cc2c(cc1O)OCO2 (stereo unspecified) | 25.38 |
| CCc1cnc(C)nc1NCCN1CCCCCC1 | 42.39 |
| CC(NC(=O)c1cccs1)(C(N)=O)c1cccc(C(F)(F)F)c1 (stereo unspecified) | -110.1 |
| CN(Cc1noc(C2CC2)n1)CC1CCN(CCO)CC1 | -111.1 |
| Cc1nc(C)c(C)c(N2CCC(NCCOc3ccccc3)CC2)n1 | 61.44 |

| Structure (SMILES) | Percent Effect [%] |
| --- | --- |
| Fc1cccc(C(NCc2ncc[nH]2)c2ccccc2)c1 (stereo unspecified) | 67.9 |
| c1cnn(CC2CCCN2Cc2noc(C3CC3)n2)c1 (stereo unspecified) | -115.2 |
| CN1CCc2cc(C(CNS(=O)(=O)c3cccs3)N3CCCC3)ccc21 (stereo unspecified) | 13.73 |
| Cc1cccc(NC(=O)c2[nH]nc(C(C)C)c2Br)n1 | 55.91 |
| [O-][S+](CCN1CCc2[nH]nc(C(F)(F)F)c2C1)c1ccccc1 (stereo unspecified) | -19.45 |
| CC1CCCN(CCCNC(=O)Cc2csc(-c3ccoc3)n2)C1 (stereo unspecified) | 9.027 |
| Cc1ccc(-c2cccc(N3CCC(NC4CCOCC4)CC3)c2)cc1 | -119.9 |
| Cc1cc(CN2CCN(C(=O)C(C(C)C)n3cncn3)CC2)on1 (stereo unspecified) | -30.78 |
| CC1=C(c2ccc(C)cc2)S(=O)(=O)N=C1N1CCc2ccccc21 | -28.82 |
| Cc1cc(C(=O)NCc2cccnc2N2CCc3ccccc3C2)[nH]n1 | -34.77 |
| CCC(=O)N1CCC2(CC1)CC(CC(=O)NC1CC1)c1ccccc1O2 (stereo unspecified) | -119.5 |
| NCC1(c2cccc(C(F)(F)F)c2)CCCCC1 | -1.273 |
| COc1c(CNC2(c3ccc(Cl)cc3)CCC2)c(C)nn1C | 58.68 |
| COc1ccc(-c2cc(CNc3ncnc4c3CCNCC4)no2)cc1 | 13.56 |
| O=C(NCC(=O)N1CCCC1Cc1cccc(F)c1)C1CCCC1 (stereo unspecified) | -29.53 |
| O=C(O)C(F)(F)F.O=C(O)C(F)(F)F.c1cncc(-c2ccc3c(c2)CCC32CCN(Cc3ccco3)CC2)c1 | 73.11 |
| COCCN1CCC(CNC(=O)c2cc(Cl)c[nH]2)CC1 | -1.799 |
| O=C(O)C(F)(F)F.c1cnc(N2CCC3(CCN(CC4CCOC4)CC3)C2)nc1 (stereo unspecified) | -17.94 |
| CCCS(=O)(=O)N1CC[C@@H]2[C@@H]1CC(=O)N2Cc1csc(C)n1 | -243.1 |
| Cc1cccc2nc(CN3CCCC(C)C3)cc(=O)n12 (stereo unspecified) | -16.65 |
| COc1cc(N2CC[C@H](O)[C@@H]2Cc2ccccc2)ncn1 | -143.1 |
| CCSCc1cccc(NCc2cccnc2)c1 | -120.6 |
| CCn1nccc1CNC(=O)C1CCCCC1 | -119.3 |
| COc1ccc(NC2CCCN(Cc3cnc(N(C)C)s3)C2)cc1OC (stereo unspecified) | -57.98 |

| Structure (SMILES) | Percent Effect [%] |
| --- | --- |
| CCc1nc(CN2CCCN(C(=O)c3ccco3)CC2)cs1 | -4.304 |
| O=C1CC(c2ccncc2)C2(CCN(Cc3cccnc3)CC2)N1 (stereo unspecified) | -62.4 |
| Cc1csc(C(=O)N2CCCC(c3[nH]ncc3S(C)(=O)=O)C2)c1 (stereo unspecified) | -79.4 |
| CN(C)CC1(O)CCN(S(=O)(=O)c2cccc(F)c2)C1 (stereo unspecified) | 65.12 |
| CCN(CC)C(=O)N1CCN(Cc2cnc(C)nc2)[C@H]2CS(=O)(=O)C[C@H]21 | -158.8 |
| Cc1nc(NCC23CCCN2CCC3)cc(C2CCCNC2)n1 (stereo unspecified) | -55.92 |
| c1cc(-c2n[nH]cc2-c2ccnc(N3CCCCCC3)n2)ccn1 | 76.99 |
| CCNC(=O)c1ccc(N2CCCC(c3nccn3C(C)C)C2)nc1 (stereo unspecified) | -31.13 |
| O=c1[nH]c2cc3c(cc2cc1CN1CCCC1c1ccccn1)CCC3 (stereo unspecified) | -51.8 |
| Cc1cc(=O)n2nc(Oc3cccc(I)c3)sc2n1 | 55.78 |
| CNc1cc(C)nc(N2C[C@@H](C(=O)O)[C@H](C3CC3)C2)n1 | -82.68 |
| Cc1n[nH]cc1CNCC(O)c1ccc(F)c(F)c1.Cl (stereo unspecified) | -33.27 |
| Cc1ccc2c(c1)N(C(=O)c1c[nH]c(C)cc1=O)CC(C)O2 (stereo unspecified) | -44.94 |
| C=C(C)COc1ccccc1CNCCc1c[nH]cn1 | 4.371 |
| COc1ccc2c(c1)C1(CCNCC1)CC2NC1CC1.Cl.Cl (stereo unspecified) | -4.171 |
| COCc1cc(CNCc2c(C)n(CC(C)C)c3ccccc23)n[nH]1 | -32.81 |
| CN(Cc1ncc(C(C)(C)C)o1)CC1CCCN1c1cccnn1 (stereo unspecified) | 79.78 |
| CN1CCC(N(Cc2ccco2)S(=O)(=O)c2ccc(Cl)cc2)CC1 | 54.64 |
| CN(C)C(=O)CN1CCC2(CCN(C(=O)N3CCCC3)CC2)C1=O | -157.2 |
| CCCN1CCC(N2CCOC(Cc3cccc(OC)c3)C2)CC1 (stereo unspecified) | -127.7 |
| CC(C#N)CSc1ccccc1NCC(=O)Nc1ccccc1 (stereo unspecified) | -74.13 |
| CN(Cc1cnn(C)c1)C(=O)CCc1ccc2c(c1)OCO2 | -45.89 |
| Cc1ccc(-c2nc(CN3CCCC(Cn4cncn4)C3)co2)cc1 (stereo unspecified) | -95.97 |
| COc1ccccc1C1(CNc2nnc(C)c(C)c2C#N)CCCC1 | 56.81 |

| Structure (SMILES) | Percent Effect [%] |
| --- | --- |
| Clc1ccc(C2(CNC3=NCCN3)CC2)cc1.I | 82.97 |
| COc1cccnc1-c1ccc(F)c2c1OC(CN)C2 (stereo unspecified) | 57.41 |
| O=C1N(Cc2cccc(F)c2F)CCCC1(O)CNCC1CCCCC1 (stereo unspecified) | 73.31 |
| CN1CC2(CCN(Cc3cccc(C#N)c3)CC2)CC1=O | -15.68 |
| O=C(NCCn1cccc1)c1c(O)cc(F)cc1F | -181.2 |
| CC(C)[C@H]1CN(c2ccncc2)C[C@@H]1NS(=O)(=O)N(C)C | -51.73 |
| CC(=O)c1ccc(Nc2nc(N)nc3c2nc(C)n3C)cc1 | -204.1 |
| CCN(CC)S(=O)(=O)c1ccc2c(c1)N(Cc1ccncc1)C(=O)CS2 | -124.7 |
| O=C(NC[C@H]1CCCC[C@H]1O)c1cccc2[nH]c(-c3cccs3)nc12 | -57.07 |
| COc1cccc(CCC(=O)N2CCCCC2Cn2cccn2)c1 (stereo unspecified) | -142.5 |
| Nc1nc(CN2CCCC(Cn3cncn3)C2)nc2ccccc12 (stereo unspecified) | -138.6 |
| COc1ccc2nnc(CCC(=O)Nc3nc4c(s3)CCCCC4)n2n1 | -7.858 |
| Cc1nc(NC2(CN3CCCCC3)CCCCC2)c2cnn(C)c2n1 | 54.86 |
| CN(C)CCN(Cc1ccc(C(F)(F)F)cc1)C(=O)c1cc[nH]n1 | 33.3 |
| OC1(CNC2CCN(c3ccccn3)CC2)CCc2ccccc21 (stereo unspecified) | 27.14 |
| CC(C)c1cccc(S(=O)(=O)NCCCN2CCC(O)CC2)c1 | 31.74 |
| O=C(Nc1cccnc1)C1Cc2nc(-c3ccsc3)sc2N1CC1CC1.O=C(O)C(F)(F)F (stereo unspecified) | -160.3 |
| CN(C(=O)CCc1ccncc1)C1CCCN(CCc2ccccc2)C1 (stereo unspecified) | -32.08 |
| Cc1cc(C)cc(CN2C[C@@H]3OCCN(CC(=O)N(C)C)[C@@H]3C2)c1.O=C(O)C(F)(F)F | -102.5 |
| Cl.Cl.OC(CN1CCN(Cc2ccc(F)c(F)c2)CC1)C1CC1 (stereo unspecified) | -18 |
| CC(C)c1nccn1C1CCCN(C(=O)CCCc2ccccn2)C1 (stereo unspecified) | -134.4 |
| COCCN(Cc1cccs1)C(=O)C1CCCN(C(N)=O)C1 (stereo unspecified) | -166.3 |
| Cc1nc2c(c(N(C)Cc3ccccc3-n3cccn3)n1)CCNCC2 | -7.146 |
| Cn1ccnc1CN1CCC(c2ccnc(-c3cccc(O)c3)c2)C1 (stereo unspecified) | 27.57 |
